Molecules are shown by their SMILES. For some of these results: Results with a measured potency or affinity are listed apart.

The source of these data is ChEMBL document CHEMBL3988442, “University of Dundee, Small-Polar-MMV Screening Library” (2021).

Holding throughout (design): scale not given: direction of the effect not stated beside the values
The target of assay [1] is Protein translocase subunit SecA (Escherichia coli (strain K12)) (UniProt P10408). The assay is described as follows: Assay to Identify E. coli SecA ATPase Inhibitors. In kind it is functional. The conditions noted are these: 30 µM.
Chain of Protein translocase subunit SecA (Escherichia coli (strain K12)) (P10408 whole entry): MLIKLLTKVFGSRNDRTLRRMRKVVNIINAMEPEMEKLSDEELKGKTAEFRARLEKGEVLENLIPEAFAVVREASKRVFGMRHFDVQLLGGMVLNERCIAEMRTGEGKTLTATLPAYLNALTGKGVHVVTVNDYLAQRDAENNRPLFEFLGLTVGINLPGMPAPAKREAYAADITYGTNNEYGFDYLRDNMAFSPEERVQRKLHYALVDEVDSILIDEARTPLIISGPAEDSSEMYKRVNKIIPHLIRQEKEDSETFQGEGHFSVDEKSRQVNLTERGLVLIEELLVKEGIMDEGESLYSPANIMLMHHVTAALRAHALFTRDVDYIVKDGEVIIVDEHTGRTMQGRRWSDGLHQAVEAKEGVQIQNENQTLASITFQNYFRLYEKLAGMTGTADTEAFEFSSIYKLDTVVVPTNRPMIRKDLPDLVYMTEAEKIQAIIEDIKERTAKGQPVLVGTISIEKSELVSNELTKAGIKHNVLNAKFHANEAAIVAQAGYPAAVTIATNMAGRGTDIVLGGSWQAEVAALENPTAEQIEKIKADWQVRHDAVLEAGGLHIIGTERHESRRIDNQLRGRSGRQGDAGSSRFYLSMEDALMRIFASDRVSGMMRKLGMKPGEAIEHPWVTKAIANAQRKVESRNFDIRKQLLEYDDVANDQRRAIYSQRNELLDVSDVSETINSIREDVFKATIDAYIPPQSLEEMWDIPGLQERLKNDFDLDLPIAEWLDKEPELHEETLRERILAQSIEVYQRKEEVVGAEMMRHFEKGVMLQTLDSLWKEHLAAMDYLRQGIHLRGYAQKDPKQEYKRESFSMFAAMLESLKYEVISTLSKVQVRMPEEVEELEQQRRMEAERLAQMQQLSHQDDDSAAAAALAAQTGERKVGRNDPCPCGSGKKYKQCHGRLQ
Assay [2] has as its target T1, Ubiquitin-activating enzyme e1, putative (Leishmania donovani (strain BPK282A1)) (UniProt E9BSI1).
T1 sequence (whole entry): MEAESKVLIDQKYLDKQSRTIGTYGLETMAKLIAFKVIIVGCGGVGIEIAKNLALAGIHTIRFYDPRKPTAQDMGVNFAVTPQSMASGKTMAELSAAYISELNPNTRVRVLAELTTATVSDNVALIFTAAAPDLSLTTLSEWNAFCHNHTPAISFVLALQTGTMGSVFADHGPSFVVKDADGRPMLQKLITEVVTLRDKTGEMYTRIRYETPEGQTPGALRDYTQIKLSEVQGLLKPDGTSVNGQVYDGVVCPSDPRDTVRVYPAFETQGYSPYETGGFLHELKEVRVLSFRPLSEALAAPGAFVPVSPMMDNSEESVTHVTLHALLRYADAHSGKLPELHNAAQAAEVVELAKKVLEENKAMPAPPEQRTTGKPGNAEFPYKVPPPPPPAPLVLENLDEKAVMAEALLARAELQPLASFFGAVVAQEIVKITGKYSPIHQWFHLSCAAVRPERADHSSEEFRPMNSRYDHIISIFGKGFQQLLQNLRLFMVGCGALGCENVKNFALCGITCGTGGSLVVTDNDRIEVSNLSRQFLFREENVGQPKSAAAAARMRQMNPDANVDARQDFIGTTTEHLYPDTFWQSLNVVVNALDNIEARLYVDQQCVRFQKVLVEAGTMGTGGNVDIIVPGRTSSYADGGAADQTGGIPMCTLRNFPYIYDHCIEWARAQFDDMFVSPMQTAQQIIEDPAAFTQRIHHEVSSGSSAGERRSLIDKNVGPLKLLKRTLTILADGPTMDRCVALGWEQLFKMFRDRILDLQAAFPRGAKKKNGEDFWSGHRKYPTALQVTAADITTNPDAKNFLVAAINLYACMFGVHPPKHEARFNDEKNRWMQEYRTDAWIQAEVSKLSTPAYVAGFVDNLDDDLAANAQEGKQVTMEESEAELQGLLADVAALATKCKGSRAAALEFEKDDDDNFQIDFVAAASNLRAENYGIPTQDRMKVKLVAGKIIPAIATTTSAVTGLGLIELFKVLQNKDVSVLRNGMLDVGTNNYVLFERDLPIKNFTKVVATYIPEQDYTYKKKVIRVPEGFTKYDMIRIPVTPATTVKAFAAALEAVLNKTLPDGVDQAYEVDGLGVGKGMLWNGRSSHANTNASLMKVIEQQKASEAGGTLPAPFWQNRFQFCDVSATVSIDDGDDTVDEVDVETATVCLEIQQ
The assay is described as follows: Leishmania donovani Ubiquitin Activating Enzyme (LdE1). In kind it is functional. The following applies: 30 µM.

Assay [3] concerns the target AMP-activated protein kinase, AMPK (Homo sapiens) (UniProt P54646+O43741+P54619+Q9UGJ0+Q9Y478+Q13131+Q9UGI9). The assay is described as follows: AMP-dependent Kinase enzyme assay. An in vitro enzyme assay that detects ADP turnover that is directly proportional to AMPK activity. This uses naive AMPK that is activated during the assay with MK-8722. In kind it is functional. The conditions noted are these: 30 µM.

In assay [4] the target is Sialic acid-binding Ig-like lectin 9 (Homo sapiens) (UniProt Q9Y336). Nature of the assay: Hs-Siglec9 ALPHAscreen SOP 20170721. The following applies: 10 µM. On the technique in general: In Alpha technology, singlet oxygen from a donor bead excites a nearby acceptor bead.
Chain of Sialic acid-binding Ig-like lectin 9 (Homo sapiens) (Q9Y336 whole entry): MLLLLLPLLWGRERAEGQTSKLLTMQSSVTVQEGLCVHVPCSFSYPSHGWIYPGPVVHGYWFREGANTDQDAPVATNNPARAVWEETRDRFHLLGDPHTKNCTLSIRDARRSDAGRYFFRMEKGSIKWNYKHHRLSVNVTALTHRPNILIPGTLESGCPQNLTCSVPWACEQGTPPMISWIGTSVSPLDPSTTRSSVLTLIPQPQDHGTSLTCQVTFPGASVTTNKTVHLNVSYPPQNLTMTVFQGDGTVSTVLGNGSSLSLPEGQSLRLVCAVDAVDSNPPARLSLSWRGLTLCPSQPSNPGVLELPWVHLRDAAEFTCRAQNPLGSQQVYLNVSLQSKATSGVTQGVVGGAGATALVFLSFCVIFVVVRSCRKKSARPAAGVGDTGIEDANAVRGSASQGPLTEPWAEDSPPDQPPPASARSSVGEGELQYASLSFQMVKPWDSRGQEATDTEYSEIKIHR
Another assay concerns Trypanosoma cruzi. Nature of the assay: Trypanosoma cruzi phosphomannomutase and mannose-1-phosphate guanylyltransferase assay. In kind it is functional. The conditions noted are these: 10 µM.
For assay [5], the target named is T2, Arginase-2, mitochondrial (Homo sapiens) (UniProt P78540).
T2 sequence (whole entry): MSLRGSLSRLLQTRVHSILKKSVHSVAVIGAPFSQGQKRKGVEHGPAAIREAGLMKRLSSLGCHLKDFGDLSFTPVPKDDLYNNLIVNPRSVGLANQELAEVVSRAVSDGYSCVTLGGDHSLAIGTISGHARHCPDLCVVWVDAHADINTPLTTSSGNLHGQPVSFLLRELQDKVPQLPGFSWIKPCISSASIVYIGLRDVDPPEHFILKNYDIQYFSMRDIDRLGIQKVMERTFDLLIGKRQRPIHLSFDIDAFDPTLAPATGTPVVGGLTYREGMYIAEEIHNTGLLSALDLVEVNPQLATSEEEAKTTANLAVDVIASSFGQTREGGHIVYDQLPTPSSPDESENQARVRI
Nature of the assay: in vitro enzyme assay to detect the production of urea directly proportional to the activity of Arginase II. Further: in the data most compounds retested in dose-response had high values. The conditions noted are these: 33.3 µM. In kind it is functional.

For assay [6], the target named is T3, Proteasome subunit beta (Trypanosoma cruzi) (UniProt O96673).
T3 sequence (whole entry): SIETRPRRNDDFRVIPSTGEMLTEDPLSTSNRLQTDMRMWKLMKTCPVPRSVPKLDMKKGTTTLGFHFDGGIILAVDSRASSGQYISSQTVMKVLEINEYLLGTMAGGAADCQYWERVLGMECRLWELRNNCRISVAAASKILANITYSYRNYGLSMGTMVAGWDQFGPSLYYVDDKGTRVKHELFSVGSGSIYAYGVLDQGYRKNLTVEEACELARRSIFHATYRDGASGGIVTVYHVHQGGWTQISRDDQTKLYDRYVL
The assay is described as follows: Trypanosoma cruzi proteasome chymotrypsin-like activity (TcProtChymo) assay. Further: in the data most compounds retested in dose-response had high values. The conditions noted are these: 9.37 µM. In kind it is functional.

The species entered for the next assay is Homo sapiens. Nature of the assay: To identify inhibition of the IFN signalling (Jak-Stat) pathway via expression of an eGFP reporter gene under the control of an IFN-stimulated response element (ISRE) containing MxA promoter. In kind it is functional. The following applies: 30 µM. A general note: In a reporter assay the amount or activity of a reporter protein is the signal.

In assay [7] the target is T4, Tyrosyl-tRNA synthetase, putative (Trypanosoma cruzi (strain CL Brener)) (UniProt Q4DSP6).
T4 sequence (whole entry): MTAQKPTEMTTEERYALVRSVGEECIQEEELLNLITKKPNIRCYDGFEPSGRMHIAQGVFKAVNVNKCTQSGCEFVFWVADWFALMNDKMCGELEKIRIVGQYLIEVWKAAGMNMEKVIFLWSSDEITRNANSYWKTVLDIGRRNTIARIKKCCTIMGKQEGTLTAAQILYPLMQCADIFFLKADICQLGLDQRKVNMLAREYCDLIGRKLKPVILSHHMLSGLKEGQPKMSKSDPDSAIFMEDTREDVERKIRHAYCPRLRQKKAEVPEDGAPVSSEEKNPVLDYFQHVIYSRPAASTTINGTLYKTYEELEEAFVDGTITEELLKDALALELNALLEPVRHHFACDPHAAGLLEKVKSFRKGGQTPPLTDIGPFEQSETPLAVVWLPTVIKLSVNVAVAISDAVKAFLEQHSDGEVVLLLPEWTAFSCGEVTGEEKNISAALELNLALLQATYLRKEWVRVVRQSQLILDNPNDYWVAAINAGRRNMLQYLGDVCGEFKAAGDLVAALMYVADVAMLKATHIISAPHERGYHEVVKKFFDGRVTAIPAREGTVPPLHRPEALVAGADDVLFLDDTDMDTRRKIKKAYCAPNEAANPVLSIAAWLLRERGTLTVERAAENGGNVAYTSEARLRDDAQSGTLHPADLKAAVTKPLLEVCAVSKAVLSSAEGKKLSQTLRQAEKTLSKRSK
The assay is described as follows: Trypanosoma cruzi tyrosyl tRNA synthetase (TcYRS) _High Tyrosine SOP. Further: in the data most compounds retested in dose-response had high values. In kind it is functional. The conditions noted are these: 30 µM.

For assay [8], the target named is T4, Tyrosyl-tRNA synthetase, putative (Trypanosoma cruzi (strain CL Brener)). The assay is described as follows: Trypanosoma cruzi tyrosyl tRNA synthetase (TcYRS) SOP. In kind it is functional. The conditions noted are these: 30 µM.
In assay [9] the target is Chromo domain-containing protein 1 (Saccharomyces cerevisiae (strain ATCC 204508 / S288c) (Baker's yeast)) (UniProt P32657). Nature of the assay: ScCHD-1 Enzyme Inhibition Assay. Further: in the data most compounds retested in dose-response had high values. In kind it is functional. The conditions noted are these: 30 µM.
Chain of Chromo domain-containing protein 1 (Saccharomyces cerevisiae (strain ATCC 204508 / S288c) (Baker's yeast)) (P32657 whole entry, the tested form may be a part): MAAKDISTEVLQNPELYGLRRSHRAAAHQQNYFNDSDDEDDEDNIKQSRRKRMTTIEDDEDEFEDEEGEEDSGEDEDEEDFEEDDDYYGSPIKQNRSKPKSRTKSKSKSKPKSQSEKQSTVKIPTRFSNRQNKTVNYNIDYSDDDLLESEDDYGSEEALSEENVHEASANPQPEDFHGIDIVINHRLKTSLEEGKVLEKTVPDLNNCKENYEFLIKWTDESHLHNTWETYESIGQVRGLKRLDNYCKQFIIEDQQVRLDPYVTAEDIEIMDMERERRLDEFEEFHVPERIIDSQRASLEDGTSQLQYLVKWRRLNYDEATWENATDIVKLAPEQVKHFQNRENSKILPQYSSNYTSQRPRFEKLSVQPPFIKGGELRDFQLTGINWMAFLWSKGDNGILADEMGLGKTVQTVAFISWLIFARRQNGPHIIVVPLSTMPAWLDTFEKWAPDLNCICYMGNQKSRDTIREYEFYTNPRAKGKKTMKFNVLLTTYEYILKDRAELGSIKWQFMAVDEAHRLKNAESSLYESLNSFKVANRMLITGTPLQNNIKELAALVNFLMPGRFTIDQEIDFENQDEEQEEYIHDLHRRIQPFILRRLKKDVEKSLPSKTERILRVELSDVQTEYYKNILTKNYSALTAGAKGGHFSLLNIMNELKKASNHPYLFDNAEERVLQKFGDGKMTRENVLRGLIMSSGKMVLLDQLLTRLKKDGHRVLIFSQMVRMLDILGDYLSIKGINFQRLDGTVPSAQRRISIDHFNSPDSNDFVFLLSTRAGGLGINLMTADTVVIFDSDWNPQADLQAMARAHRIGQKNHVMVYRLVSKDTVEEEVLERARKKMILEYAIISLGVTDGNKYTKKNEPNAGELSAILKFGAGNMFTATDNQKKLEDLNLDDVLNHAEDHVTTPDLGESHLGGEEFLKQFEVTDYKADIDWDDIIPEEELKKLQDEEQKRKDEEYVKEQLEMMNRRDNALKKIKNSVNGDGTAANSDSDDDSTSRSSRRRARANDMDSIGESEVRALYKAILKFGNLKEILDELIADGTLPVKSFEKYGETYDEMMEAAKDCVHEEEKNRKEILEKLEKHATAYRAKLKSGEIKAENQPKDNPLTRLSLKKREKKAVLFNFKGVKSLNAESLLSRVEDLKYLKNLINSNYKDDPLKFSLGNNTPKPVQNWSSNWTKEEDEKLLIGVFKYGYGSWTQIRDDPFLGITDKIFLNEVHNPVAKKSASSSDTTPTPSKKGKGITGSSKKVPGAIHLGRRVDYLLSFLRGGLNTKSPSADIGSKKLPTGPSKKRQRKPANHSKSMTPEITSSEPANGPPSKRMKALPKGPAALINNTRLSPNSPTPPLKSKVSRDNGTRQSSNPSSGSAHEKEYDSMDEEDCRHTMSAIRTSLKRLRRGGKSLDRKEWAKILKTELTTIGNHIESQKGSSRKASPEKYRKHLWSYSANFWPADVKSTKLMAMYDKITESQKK

In the case of `CCCC(=O)N1CC[C@@H]2[C@H](CC1)N(Cc1cccnc1)CCS2(=O)=O`, the Percent Effect in [1] is -8.11%; in assay [2] it was 5.41%; in [3], 3.63%; in assay [4], -1.04%; with Trypanosoma cruzi, -0.586%; in [5], 2.5%. Further, the Percent Effect in assay [6] is 6.85%; in the assay listed under Homo sapiens, 0.118%; in assay [7], 8.91%; in assay [8], 8.54%; in assay [9], -3.88%.

With `CN(C(=O)c1ccccn1)c1nc2c(s1)CCc1c-2cnn1C`, the Percent Effect was -3.06% in assay [1]; 52.7% in assay [2]; 11% in [3]; -2.4% in assay [4]; 4.94% with Trypanosoma cruzi; -4.41% in assay [5]. Besides, the Percent Effect in assay [6] was 11.5%; in the assay filed under Homo sapiens, 16.9%; in [7], -4.3%; in assay [8] it was 1.3%; in assay [9], -15.7%.

As to `Cc1noc(CN2CCOC(CN(C)C)C2)n1` (stereo not drawn), the Percent Effect in assay [1] is -2.18%; in assay [2], 24.3%; in assay [3] it was 0.532%; in [4], -4.95%; with Trypanosoma cruzi, 5.11%; in [5] it was 2.77%. Further, the Percent Effect in assay [6] is 11.3%; in the assay filed under Homo sapiens, 22.3%; in assay [7], 5.94%; in assay [8], 18.3%; in assay [9], -7.83%.

For the compound `Cc1nc(-c2ccsc2)ccc1C(=O)NCCN1CCOCC1`, the Percent Effect was -6.91% in [1]; 10.5% in assay [2]; -3.72% in assay [3]; 7.24% in [4]; 4.32% with Trypanosoma cruzi; -0.383% in assay [5]. In addition, the Percent Effect is 8.02% in assay [6]; 1.25% in the assay listed under Homo sapiens; 6.37% in assay [7]; 19.5% in assay [8]; -8.61% in assay [9].

For `O=C(C[C@@H]1COC[C@H]2CN(Cc3ccc(F)cc3)C[C@@H]12)N1CCOCC1`, the Percent Effect in assay [1] was -9.06%; in assay [2] it was 17.3%; in assay [3], -1.45%; in [4], -0.881%; in the assay with Trypanosoma cruzi it was -3.73%; in assay [5], -10.4%. For the same compound, the Percent Effect was 7.58% in [6]; 7.29% in the assay filed under Homo sapiens; -2.12% in assay [7]; -5.13% in assay [8]; -10.9% in assay [9].

In the case of `CCCc1nc(CN2CCCC2Cn2cncn2)cs1` (stereo not drawn), the Percent Effect in [1] is -3.84%; in assay [2] it was 12.7%; in [3], -5.8%; in assay [4], 9.38%; in the assay with Trypanosoma cruzi, 3.87%; in [5], -24.3%. The Percent Effect in assay [6] was 5.98%; in the assay filed under Homo sapiens, 4.39%; in assay [7], 10.3%; in [8], 24.1%; in assay [9], -3.42%.

Regarding `CCn1cc(NC(=O)NCC(O)CN2CCc3ccccc3C2)cn1` (stereo not drawn), the Percent Effect in assay [1] is -1.09%; in assay [2], 23.4%; in [3], -8.59%; in assay [4], -13.8%; in the assay with Trypanosoma cruzi, -0.0979%; in assay [5] it was -6.53%. The Percent Effect in [6] was 18.2%; in the assay listed under Homo sapiens, 34.1%; in assay [7], 8.57%; in assay [8], 30.6%; in assay [9] it was -18.1%.

`Cc1n[nH]c(C2CN(C(=O)c3ccnc(C4CC4)n3)CCO2)n1` (stereo not drawn): the Percent Effect in assay [1] is -1.78%; in assay [2] it was 10.4%; in assay [3] it was 5.44%; in [4] it was 10.3%; in the assay on Trypanosoma cruzi, -0.0979%; in assay [5] it was 5.26%. The Percent Effect in [6] was 9.78%; in the assay filed under Homo sapiens it was -6.73%; in assay [7], 5.71%; in [8], -23.5%; in assay [9] it was -12.2%.
